# From PMC5540273 (PLoS ONE, 2017)
# Assays:
# Details in all cases: concentration: 1 μM, replicates: in singlicate; n = 1
# [1] = system: T1, TIE2
# T1 construct: gene TEK
# [2] = system: TLK1
# [3] = system: TLK2
# [4] = system: TNIK
# [5] = system: TNK1
# [6] = system: TNK2
# [7] = system: TNNI3K
# [8] = system: T2, TRKA
# T2 construct: gene NTRK1
# [9] = system: TRKB
# [10] = system: T3, TRKC
# T3 construct: gene NTRK3
# [11] = system: TRPM6
# [12] = system: TSSK1B
# [13] = system: TSSK3
# [14] = system: TTK
# [15] = system: TXK
# [16] = system: TYK2(JH1domain-catalytic)
# [17] = system: TYK2(JH2domain-pseudokinase)
# [18] = system: TYRO3
# [19] = system: ULK1
# [20] = system: ULK2
# 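Further: KINOMEscan kinase panel screen.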
Compound,%Inh [1],%Inh [2],%Inh [3],%Inh [4],%Inh [5],%Inh [6],%Inh [7],%Inh [8],%Inh [9],%Inh [10],%Inh [11],%Inh [12],%Inh [13],%Inh [14],%Inh [15],%Inh [16],%Inh [17],%Inh [18],%Inh [19],%Inh [20]
Cc1cccc(-c2cc(-c3c[nH]nc3-c3ccccn3)ccn2)c1 [GW679395],0%,0%,0%,59%,0%,4%,9%,0%,13%,20%,0%,24%,0%,23%,0%,9%,27%,0%,0%,0%
COc1cc2ncn(-c3cc(OCCCc4ccccc4)c(C(N)=O)s3)c2cc1OC [GSK205189],0%,0%,0%,22%,12%,7%,0%,55%,0%,24%,0%,0%,10%,12%,0%,0%,0%,0%,2%,0%
Cc1cc(Nc2nc(-c3cccc(C)n3)nc3ccccc23)ccn1 [GW872411],13%,0%,15%,13%,25%,0%,0%,0%,0%,0%,0%,0%,0%,0%,0%,0%,1%,0%,4%,0%
Nc1ncnc2c1ncn2-c1ccc(Cl)cc1 [AH2635],0%,0%,0%,0%,0%,0%,0%,14%,0%,16%,44%,0%,16%,0%,5%,25%,39%,0%,0%,0%
O=c1cc(N2CCOCC2)nc2n(Cc3ccc(F)c(Cl)c3)ccn12 [GSK2297099],0%,11%,22%,0%,0%,10%,0%,0%,0%,0%,36%,0%,9%,0%,0%,0%,15%,0%,16%,0%
Cc1nc(N(C)[C@H]2CN(C(=O)CC#N)CC[C@H]2C)c2cc[nH]c2n1,3%,3%,7%,0%,3%,11%,0%,17%,0%,0%,0%,0%,0%,19%,8%,15%,0%,18%,0%,8%
Cn1c(=O)c(F)c(Nc2ccc(I)cc2F)c2c(=O)n(OC[C@H](O)CO)cnc21,9%,0%,0%,0%,29%,0%,4%,0%,0%,0%,0%,0%,0%,15%,23%,0%,0%,2%,0%,0%
Nc1nccc2scc(-c3ccc4c(c3)CCN4C(=O)Cc3ccccc3)c12 [GSK2576924],13%,22%,3%,0%,0%,0%,0%,49%,0%,0%,13%,0%,14%,0%,4%,14%,0%,0%,2%,0%
O=C(Nc1n[nH]c2nc(-c3ccccc3)c(Cl)cc12)C1CC1 [SB-734909],15%,0%,6%,8%,0%,0%,0%,0%,0%,0%,29%,0%,0%,0%,4%,25%,16%,0%,22%,20%
Cc1nnc(-c2ccc3ncn(-c4ccc(S(C)=O)cc4)c3c2)o1 (stereo not shown),11%,23%,0%,11%,4%,0%,7%,0%,0%,0%,0%,0%,6%,0%,5%,0%,2%,12%,0%,0%
FC(F)(F)c1ccc(-c2ncn(CCCN3CCOCC3)c2-c2ccncc2)cc1 [SB-217780],6%,0%,0%,0%,1%,0%,0%,14%,0%,0%,4%,0%,0%,0%,10%,32%,24%,0%,1%,46%
Cl.NS(=O)(=O)c1cccc(Nc2cc(-c3ccc(F)cc3)n[nH]2)c1 [GW824645],2%,0%,0%,45%,0%,0%,0%,40%,44%,31%,0%,0%,0%,0%,0%,0%,9%,0%,15%,47%
COc1cc(Nc2nccc(N3CCC(NC(=O)C(C)c4ccc(Cl)cc4)C3)n2)cc(OC)c1OC (stereo not shown) [GSK1379757],0%,0%,0%,0%,0%,6%,0%,63%,0%,43%,0%,0%,19%,0%,0%,38%,31%,0%,0%,0%
CCc1nc(-c2cccc(C)c2)c(-c2ccncc2)s1,12%,24%,0%,59%,2%,0%,0%,11%,0%,0%,0%,0%,0%,0%,0%,0%,25%,0%,0%,0%
O=C(Nc1n[nH]c2cc(-c3ccccc3F)ccc12)C1CC1 [SB-733371],26%,2%,0%,76%,0%,0%,0%,53%,0%,19%,0%,0%,0%,0%,12%,0%,0%,0%,2%,8%
Nc1nc(-c2ccccc2F)c(-c2ccnc3ccccc23)s1 [GW560459],3%,0%,0%,65%,0%,3%,94.1%,0%,26%,31%,32%,14%,10%,20%,0%,7%,32%,0%,0%,0%
COC(=O)c1c(-c2ccccc2)c2cc(Br)ccc2c(=O)n1Cc1ccc(S(C)(=O)=O)cc1,3%,14%,0%,0%,0%,1%,0%,0%,0%,24%,2%,0%,0%,31%,12%,7%,15%,1%,0%,13%
CCC(=O)c1c(-c2ccccc2)c2cc(Cl)ccc2c(=O)n1Cc1cc(C(=O)NC2CC2)n(C)n1,0%,8%,0%,0%,0%,0%,0%,0%,0%,7%,0%,0%,0%,15%,24%,8%,1%,0%,0%,6%
COc1cc(Nc2nccc(N3CCC(NC(=O)C4COc5ccccc5O4)C3)n2)cc(OC)c1OC (stereo not shown) [GSK1379761],0%,8%,0%,0%,28%,6%,0%,77%,31%,61%,0%,0%,9%,13%,10%,81%,29%,0%,8%,0%
Fc1cccc(CSc2nnc(-c3ccc4c(c3)CCO4)o2)c1,7%,0%,12%,0%,0%,8%,6%,3%,0%,28%,0%,0%,2%,2%,0%,4%,12%,0%,0%,9%
